The source of these data is PubChem BioAssay (Tox21).

A short description of experiment [1]: qHTS assay to identify small molecule agonists of the RXR signaling pathway - cell viability counter screen (AID 1159529). Further: nearly all actives have a fitted effect of over 50% in size. Further: potency means the concentration at half of the fitted maximal effect. On activity change, negative = cytotoxicity: series mostly up to about 77 µM. The gist of the method: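 RXR-alpha-UAS-bla HEK 293T cells in medium with 2% charcoal-stripped FBS were pre-incubated 5 hr, then compound-treated 16 hr at 37 C. Viability was read by CellTiter-Glo luminescence in the same wells as the beta-lactamase assay, with tetraoctyl ammonium bromide as positive control.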

The nature of experiment [2]: qHTS assay to identify small molecule antagonists of the retinoid acid receptor (RAR) signaling pathway - cell viability counter screen (AID 1159551). Further: nearly all actives have a fitted effect of over 35% in size. The procedure, abridged:
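Measured by luminescent ATP detection, viability reflects C3RL4 cells treated 6 h at 37 C with test chemicals in the presence of 1 uM (final) retinol.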

The nature of experiment [3]: qHTS assay to identify small molecule antagonists of the retinoic acid receptor (RAR) signaling pathway (AID 1159552; further: nearly all actives have a fitted effect of over 50% in size). The gist of the method: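 Retinol signaling pathway inhibitors screened in C3RL4 RARE-luciferase reporter cells seeded overnight at 37 C, then compounds added with 1 uM (final) retinol as pathway substrate. After 6 hr at 37 C, luciferase luminescence read after 30 min at room temperature.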

Experiment [4] can be described thus: qHTS assay to identify small molecule agonists of the retinoic acid receptor (RAR) signaling pathway (AID 1159553). The procedure, abridged: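 6 hr compound exposure (DMSO vehicle) of overnight-plated C3RL4 RARE-luc cells at 37 C; luminescence quantified after 30 min RT with luciferase reagent.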
A short description of experiment [5]: qHTS assay to identify small molecule antagonists of the estrogen related receptor (ERR) signaling pathway from Tox21 library - cell viability counter screen (AID 1224834). Further: nearly all actives have a fitted effect of over 30% in size. Further: potency means the concentration at half of the fitted maximal effect. The procedure, abridged:
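Seeded ERR cells were rested 6 h at 37 C/5% CO2 before compounds, positive and negative controls or DMSO were added. Incubation continued for 17.5 h, and viability was then quantified by CellTiter-Fluor fluorescence.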

For experiment [6], the target named is Luciferin 4-monooxygenase (Photinus pyralis) (UniProt P08659). Put plainly: qHTS assay to identify small molecule inhibitors of firefly luciferase (AID 1224835). Further: series mostly up to about 120 µM; nearly all actives have a fitted effect of over 25% in size. The gist of the method: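 Biochemical qHTS: compounds run as interplate titrations against purified firefly enzyme, with D-luciferin and ATP each at its KM concentration. Light output recorded by CCD imaging.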

Experiment [7] in a line: qHTS assay to identify small molecule agonists of the constitutive androstane receptor (CAR) signaling pathway - cell viability counter screen (AID 1224836). Further: nearly all actives have a fitted effect of over 45% in size. Further: potency means the concentration at half of the fitted maximal effect. On viability change, negative = cytotoxic: series mostly up to about 92 µM. The procedure, abridged:
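HepG2 cells stably carrying hCAR and a CYP2B6-2.2kb reporter; 15-concentration compounds plus PK11195 (final 0.75 uM), 23 hr at 37 C/5% CO2. Viability read by CellTiter-Fluor fluorescence.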

The nature of experiment [8]: qHTS assay to identify small molecule antagonists of the constitutive androstane receptor (CAR) signaling pathway - cell viability counter screen (AID 1224837). Further: nearly all actives have a fitted effect of over 45% in size. Further: potency means the concentration at half of the fitted maximal effect. On activity change, negative = cytotoxicity: series mostly up to about 92 µM. The gist of the method:
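To flag cytotoxic false antagonists, HepG2 hCAR/CYP2B6-2.2kb cells were treated 23 hr with 15-concentration compound series and 50 nM CITCO at 37 C/5% CO2; CellTiter-Fluor fluorescence was the measured end point.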

The nature of experiment [9]: qHTS assay to identify small molecule antagonists of the estrogen related receptor signaling pathway with the pleiotropic PPARgamma coactivator (PGC) from Tox21 10K library - cell viability counter screen (AID 1224840; active means well fitted cell-killing curve with a large enough effect in the repeat runs, not every such curve was filed as active; further: nearly all actives have a fitted effect of over 40% in size; further: potency means the concentration at half of the fitted maximal effect). The procedure, abridged:
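Seeded PGC/ERR cells (2,000/well, 6 h, 37 C/5% CO2) get compound by pin tool; 17.5 h incubation at 37 C; CellTiter-Fluor added, 30 min, fluorescence measured.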

Experiment [10] is described as follows: qHTS assay to identify small molecule agonists of the estrogen related receptor signaling pathway with the pleiotropic PPARgamma coactivator (PGC) from Tox21 10K library (AID 1224842). Further: nearly all actives have a fitted effect of over 15% in size. The procedure, abridged:
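PGC/ERR reporter cell line, 2,000 cells per well, incubated 6 h at 37 C before 23 nL compound in DMSO was added. After 18 h at 37 C, One-Glo luminescence read following 30 min at room temperature.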

Experiment [11] deals with Thyrotropin receptor (Homo sapiens) (UniProt P16473). Put plainly: qHTS assay to identify small molecule agonists of the thyroid stimulating hormone receptor (TSHR) signaling pathway (AID 1224843; calls by dose curve; further: nearly all actives have a fitted effect of over 45% in size). The procedure, abridged:
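Agonist-mode screen: TSHR HEK293 cells received test chemicals for half an hour at room temperature, then HTRF cAMP detection reagents for one hour prior to fluorescence measurement. Each chemical ran as a 15-concentration series, triplicated.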

A short description of experiment [12]: qHTS assay to identify small molecule antagonists of the estrogen related receptor signaling pathway with the pleiotropic PPARgamma coactivator (PGC) from Tox21 10K library (AID 1224841; call rule not given here; further: series mostly up to about 92 µM; actives are mostly falling curves and most rising ones were filed inactive; nearly all actives have a fitted effect of over 50% in size). The gist of the method: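 Test chemicals dissolved in DMSO were applied to pre-incubated (6 h) PGC/ERR cells at 2,000 cells/well for an 18 h, 37 C treatment; reporter luminescence was then read using One-Glo.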

Experiment [13] has as its target Nuclear receptor subfamily 1 group I member 3 (Homo sapiens) (UniProt Q14994). Put plainly: qHTS assay to identify small molecule antagonists of the constitutive androstane receptor (CAR) signaling pathway (AID 1224838).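 Further: HepG2 cells stably expressing hCAR with CYP2B6 luciferase reporter stimulated by CITCO; nearly all actives have a fitted effect of over 40% in size.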 The procedure, abridged: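 Human hepatoma HepG2 cells expressing hCAR and a CYP2B6 promoter (2.2 kb) luciferase construct; compound titration (15 points) with 50 nM CITCO final, 24 h at 37 C/5% CO2; luminescence via ONE-Glo after 30 min at room temperature.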

For experiment [14] the target is unchanged. Kind of experiment: qHTS assay to identify small molecule agonists of the constitutive androstane receptor (CAR) signaling pathway (AID 1224839). Further: series mostly up to about 92 µM; nearly all actives have a fitted effect of over 15% in size. The procedure, abridged: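 HepG2 cells stably co-transfected with hCAR and a CYP2B6-2.2kb luciferase reporter; compounds at 15 concentrations with 0.75 uM PK11195 present. After 24 hr at 37 C, luciferase read by ONE-Glo luminescence.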

The nature of experiment [15]: qHTS assay to identify small molecule antagonists of the estrogen related receptor (ERR) signaling pathway - cell viability counter screen (AID 1224818). Further: series mostly up to about 46 µM. The gist of the method:
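Compounds dissolved in DMSO were applied to ERR cells seeded at 2,000 per well 6 h earlier. Cell viability followed 17.5 h later via 30-min CellTiter-Fluor fluorescence.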

Experiment [16] can be described thus: qHTS assay to identify small molecule antagonists of the estrogen related receptor (ERR) signaling pathway (AID 1224819; further: series mostly up to about 46 µM; nearly all actives have a fitted effect of over 50% in size). The gist of the method: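 Compounds dissolved in DMSO were pin-transferred onto ERR cells that had been plated 6 h earlier, and cells were then incubated 18 h at 37 C; signal was luciferase luminescence via One-Glo.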
Experiment [17] can be described thus: qHTS assay to identify small molecule agonists of the estrogen related receptor (ERR) signaling pathway (AID 1224820). The procedure, abridged:
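After 6 h plating (2,000 cells/well) and 18 h compound treatment at 37 C, ERR cells were lysed with One-Glo and luminescence read after 30 min at room temperature.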

Experiment [18] has as its system estrogen-related receptor alpha (ERRalpha) with PGC-1alpha coactivator, human. Kind of experiment: qHTS assay to identify small molecule antagonists of the estrogen related receptor signaling pathway with the pleiotropic PPARgamma coactivator (PGC) (AID 1224821; calls by dose curve). The procedure, abridged:
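Luminescence from One-Glo luciferase reagent (30 min, room temperature) measured after 18 h compound treatment at 37 °C. Cells carry the PGC/ERR reporter and were seeded 6 h prior to dosing.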

Experiment [19] can be described thus: qHTS assay to identify small molecule antagonists of the estrogen related receptor signaling pathway with the pleiotropic PPARgamma coactivator (PGC) cell viability counter screen (AID 1224822; further: series mostly up to about 46 µM). The procedure, abridged: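 Counter screen for cell viability: PGC/ERR cells, 6 h pre-incubation after plating, 17.5 h compound exposure at 37 C, fluorescence from CellTiter-Fluor after 30 min.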

The nature of experiment [20]: qHTS assay to identify small molecule agonists of the estrogen related receptor signaling pathway with the pleiotropic PPARgamma coactivator (PGC) (AID 1224823). The gist of the method: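 Luminescence from One-Glo reagent (30 min, room temperature) was read after 18 h compound treatment at 37 C of PGC/ERR cells plated 6 h beforehand; compounds delivered in DMSO by pin tool.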

Each structure is given as a SMILES string. Results filed as inconclusive are left out. A number with no mark means an inactive call. Active and inactive are the calls of the source. Unless noted, the call rests on the fitted dose curve; in most records, active means well fitted curve in the direction sought with a large enough effect in the repeat runs; inconclusive means weak or mixed curves; inactive means no such curve, though single readings can be large; an effect the other way counts as inactive or inconclusive.
On the % scale 0 is the no-effect control and ±100 the full control effect.

Sequence of Luciferin 4-monooxygenase (Photinus pyralis) (P08659 whole entry, looked up): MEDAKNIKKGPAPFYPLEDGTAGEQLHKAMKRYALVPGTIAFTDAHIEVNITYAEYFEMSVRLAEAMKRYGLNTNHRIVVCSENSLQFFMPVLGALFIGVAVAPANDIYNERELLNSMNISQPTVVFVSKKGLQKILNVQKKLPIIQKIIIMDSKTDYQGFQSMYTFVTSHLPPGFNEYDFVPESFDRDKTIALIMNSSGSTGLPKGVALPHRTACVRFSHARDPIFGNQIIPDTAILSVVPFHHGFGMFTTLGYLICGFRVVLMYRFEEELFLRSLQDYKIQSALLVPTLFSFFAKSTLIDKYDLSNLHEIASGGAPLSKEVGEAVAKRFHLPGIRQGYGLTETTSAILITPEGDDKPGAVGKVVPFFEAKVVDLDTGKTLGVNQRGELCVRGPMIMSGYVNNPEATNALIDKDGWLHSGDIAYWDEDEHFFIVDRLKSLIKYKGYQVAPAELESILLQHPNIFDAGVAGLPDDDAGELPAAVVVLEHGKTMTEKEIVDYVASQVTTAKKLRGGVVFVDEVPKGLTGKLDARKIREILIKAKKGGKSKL
Sequence of Nuclear receptor subfamily 1 group I member 3 (Homo sapiens) (Q14994 whole entry, looked up): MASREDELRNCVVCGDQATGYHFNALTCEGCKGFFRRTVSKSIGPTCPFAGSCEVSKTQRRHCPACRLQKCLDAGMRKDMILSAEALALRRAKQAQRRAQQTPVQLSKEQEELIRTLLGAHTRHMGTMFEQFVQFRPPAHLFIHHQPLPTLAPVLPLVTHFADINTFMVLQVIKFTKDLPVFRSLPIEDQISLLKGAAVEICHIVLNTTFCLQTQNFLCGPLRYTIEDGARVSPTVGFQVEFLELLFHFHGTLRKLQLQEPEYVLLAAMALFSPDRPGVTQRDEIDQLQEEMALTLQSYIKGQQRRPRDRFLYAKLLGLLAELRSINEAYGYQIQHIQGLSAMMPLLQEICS
Sequence of Thyrotropin receptor (Homo sapiens) (P16473 whole entry, looked up): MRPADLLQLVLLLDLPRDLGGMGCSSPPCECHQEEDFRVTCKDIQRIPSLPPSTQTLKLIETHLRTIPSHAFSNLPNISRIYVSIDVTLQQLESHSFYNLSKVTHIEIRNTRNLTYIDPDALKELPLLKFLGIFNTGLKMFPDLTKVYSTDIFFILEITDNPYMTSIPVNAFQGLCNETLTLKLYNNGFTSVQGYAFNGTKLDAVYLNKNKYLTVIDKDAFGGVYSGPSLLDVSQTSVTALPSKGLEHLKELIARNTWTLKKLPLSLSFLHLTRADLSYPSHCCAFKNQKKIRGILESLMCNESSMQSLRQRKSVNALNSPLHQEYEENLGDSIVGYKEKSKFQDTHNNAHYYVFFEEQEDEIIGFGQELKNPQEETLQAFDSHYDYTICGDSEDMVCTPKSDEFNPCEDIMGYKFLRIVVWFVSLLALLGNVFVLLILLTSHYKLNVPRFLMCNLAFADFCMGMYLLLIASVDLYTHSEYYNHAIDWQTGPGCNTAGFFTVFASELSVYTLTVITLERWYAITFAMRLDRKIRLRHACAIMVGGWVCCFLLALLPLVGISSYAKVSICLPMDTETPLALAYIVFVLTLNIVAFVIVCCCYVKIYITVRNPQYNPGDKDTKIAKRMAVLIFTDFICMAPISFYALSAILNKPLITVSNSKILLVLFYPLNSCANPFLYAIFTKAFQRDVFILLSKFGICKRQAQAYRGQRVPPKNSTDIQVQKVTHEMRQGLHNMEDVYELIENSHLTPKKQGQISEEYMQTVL

Turning to `Cc1cccc(C)c1OCC(=O)N[C@@H](Cc1ccccc1)[C@@H](O)C[C@H](Cc1ccccc1)NC(=O)[C@H](C(C)C)N1CCCNC1=O`, the Potency in [1] was 23.9 µM (active); in [5], 21.1 µM (active); in [7] it was 18.8 µM (active); in [8], 13.3 µM (active); in [9], 33.5 µM (active). The Potency result in experiment [2], in experiment [3], in [4], in experiment [6], in experiment [10] and in experiment [11] was “inactive” in each case.

For the compound `C[C@@H](c1ncncc1F)C(O)(Cn1cncn1)c1ccc(F)cc1F` (some centres not stated), the Potency result in [1], in [2], in [3], in [4], in [5] and in [6] was “inactive” in each case. In addition, the Potency entry in experiment [7], in experiment [8], in [9], in experiment [12] and in experiment [10] was “inactive” in each case.

On to `CCO[C@H](Cc1ccc(OCCc2ccc(OS(C)(=O)=O)cc2)cc1)C(=O)O`, for which the Potency result in [1], in [2], in experiment [3], in experiment [4], in experiment [5] and in experiment [7] was “inactive” each time. The Potency result in experiment [8], in [13], in experiment [14] and in experiment [9] was “inactive” throughout.

As to `CC(C)(C)OCC1CO1` (configuration not stated), the Potency result in experiment [1], in experiment [2], in experiment [4], in experiment [5], in experiment [6] and in experiment [7] was “inactive” throughout. For the same compound, the Potency entry in experiment [8] and in [9] was “inactive” in each case.

`C[N+]1(C)CCC(OC(=O)C(O)(c2ccccc2)C2CCCC2)C1` (configuration not stated): the Potency result in experiment [1], in [2], in experiment [4], in [5], in experiment [6] and in [7] was “inactive” each time. Further, the Potency entry in experiment [8], in experiment [13], in [14], in experiment [9] and in experiment [11] was “inactive” in each case.

Take `O=C(Nc1ccc(S(=O)(=O)N2CCOCC2)cc1)c1cc(Cl)ccc1NS(=O)(=O)c1ccc(Cl)s1`: the Potency entry in experiment [1], in experiment [2], in experiment [4], in experiment [5], in experiment [6] and in experiment [7] was “inactive” throughout. Also, the Potency entry in experiment [8], in experiment [9], in [10] and in [11] was “inactive” each time.

For `NC(N)=NCCC[C@H](N)C(=O)O`, the activity change, negative = cytotoxicity in [1] was 6.89% [at 6.97 µM]; in [2], -0.0145% [at 8.39 µM]; in [8], -4.98% [at 8.39 µM]. In addition, the activation in [4] was 0.0873% [at 8.36 µM]; in experiment [10] it was -1.51% [at 8.39 µM]. For the same compound, the result in experiment [15], in [17], in experiment [19] and in experiment [20] was inactive. Also, the Potency result in [16] and in experiment [18] was “inactive” each time. Besides, the viability change, negative = cytotoxic is 3.84% [at 8.39 µM] in experiment [5], 0.813% [at 8.39 µM] in experiment [7] and -6.77% [at 8.39 µM] in [9]. Moreover, in [6], the activity change, negative = inhibition is 0.418% [at 10.5 µM]. Also, the activity, negative = inhibition in [12] is -5.77% [at 8.39 µM].

Regarding `CNC(=O)CN(CCN(CCN(CC(=O)[O-])CC(=O)NC)CC(=O)[O-])CC(=O)[O-].O.[Gd+3]`, the Potency entry in [1], in [2], in experiment [4], in [5], in experiment [6] and in [7] was “inactive” throughout. The Potency result in experiment [8], in experiment [13], in [14] and in experiment [9] was “inactive” each time.

Turning to `Nc1cccc([N+](=O)[O-])c1`, the Potency result in [1], in experiment [2], in experiment [4], in [5], in experiment [6] and in [7] was “inactive” each time. Moreover, the Potency result in experiment [8], in experiment [13], in [14], in experiment [9] and in experiment [10] was “inactive” throughout.

As for `COCC(C)OC(C)=O` (configuration not stated), the Potency result in [1], in experiment [2], in experiment [4], in experiment [5], in experiment [6] and in [7] was “inactive” throughout. Also, the Potency entry in experiment [8], in experiment [13] and in experiment [9] was “inactive” in each case.
